Experimental data taken from ChEMBL document CHEMBL2218924, “A broad activity screen in support of a chemogenomic map for kinase signalling research and drug discovery” (Biochem J, 2013).

What was measured:
[1] = target: T1, Serine/threonine-protein kinase Sgk3 (Homo sapiens) (UniProt Q96BR1); conditions: at 1 µM
T1 sequence (whole entry): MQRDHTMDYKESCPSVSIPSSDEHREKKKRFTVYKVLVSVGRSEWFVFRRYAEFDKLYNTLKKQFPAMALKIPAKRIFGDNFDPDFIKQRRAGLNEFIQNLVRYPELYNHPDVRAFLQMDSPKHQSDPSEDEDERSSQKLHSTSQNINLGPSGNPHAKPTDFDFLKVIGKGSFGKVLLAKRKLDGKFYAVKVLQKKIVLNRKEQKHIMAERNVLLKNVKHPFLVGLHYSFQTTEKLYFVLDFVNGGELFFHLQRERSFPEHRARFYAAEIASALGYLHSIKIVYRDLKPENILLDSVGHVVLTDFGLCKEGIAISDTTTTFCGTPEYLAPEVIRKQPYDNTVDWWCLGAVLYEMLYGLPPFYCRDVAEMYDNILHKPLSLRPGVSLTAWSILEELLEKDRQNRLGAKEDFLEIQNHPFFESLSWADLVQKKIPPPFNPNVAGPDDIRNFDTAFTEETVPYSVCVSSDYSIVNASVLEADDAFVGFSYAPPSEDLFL

[2] = target: T2, Mitogen-activated protein kinase 12 (Homo sapiens) (UniProt P53778); conditions: at 1 µM
T2 sequence (whole entry): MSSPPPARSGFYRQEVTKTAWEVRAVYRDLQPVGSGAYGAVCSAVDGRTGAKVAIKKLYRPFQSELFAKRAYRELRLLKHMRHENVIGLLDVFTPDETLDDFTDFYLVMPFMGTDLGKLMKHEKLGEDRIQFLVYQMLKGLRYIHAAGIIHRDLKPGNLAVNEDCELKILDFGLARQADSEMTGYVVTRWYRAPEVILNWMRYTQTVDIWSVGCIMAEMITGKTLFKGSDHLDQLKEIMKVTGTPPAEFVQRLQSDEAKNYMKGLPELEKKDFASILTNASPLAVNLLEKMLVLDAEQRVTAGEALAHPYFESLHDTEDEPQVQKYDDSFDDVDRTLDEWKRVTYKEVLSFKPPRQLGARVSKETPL

[3] = target: T2, Mitogen-activated protein kinase 12 (Homo sapiens); conditions: at 10 µM

Compound: O=C1Cc2c([nH]c3ccc(Br)cc23)-c2ccccc2N1
- residual activity [1]: 91%

Compound: CN(C)c1ccc(/C=C2\C(=O)Nc3ccccc32)cc1
- residual activity [2]: 113%
- residual activity [3]: 83%
- residual activity [1]: 106%

Compound: Cc1cc(Nc2nc(-c3ccccc3)nc3ccccc23)n[nH]1
- residual activity [2]: 103%
- residual activity [1]: 107%
